Vaccinia mCherry = qHTS for Stage-Specific Inhibitors of Vaccinia Orthopoxvirus: mCherry Reporter Primary qHTS. AID 720579, 2013. Potency, µM (series often up to 36.5 µM), without a hit: at the highest dose activity change, negative = inhibition, actives largely listed as inhibitors. Vaccinia virus mCherry reporter infection, fluorescence. 310,000 compounds, 0.63% hits; calls by dose curve; tested in A549 cells; also: nearly all actives have a fitted effect of over 35% in size
HCV inhibitor = qHTS Assay for Inhibitors of Hepatitis C Virus (HCV) | Huh7.5.1 HCVcc-Cre infection, luciferase reporter, 44 h | 340,000 compounds, 3.4% hits | Potency, µM (doses to about 41.8 µM), for inactives: at the highest dose activity change, negative = inhibition, usual class: inhibitors; active = well fitted inhibition curve with a large enough effect; inconclusive = small, poorly fitted or top-dose-only effect, or another doubt; inactive = no such curve, though single readings can be large or run the other way
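HCVcc-Cre virus at an moi near 0.5 was added right after compound to cells cultured 4 h from seeding (1,000 cells/well). Luciferase activity was determined 44 h later, 15 min after substrate addition at RT.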
VACV Venus inh = qHTS for Stage-Specific Inhibitors of Vaccinia Orthopoxvirus: Venus Reporter Primary qHTS; Vaccinia virus Venus reporter expression, fluorescence; Potency, µM (series often up to 36.5 µM), for the others: at the top dose activity change, negative = inhibition, actives largely listed as inhibitors; 330,000 compounds, 0.46% hits; AID 720580, 2013; calls by dose curve; tested in A549 cells; also: nearly all actives have a fitted effect of over 30% in size
* hit, by the source's call; i = inactive; u = inconclusive; x = no result shown; ! = not confirmed by another sample; [ ] = another dose, or the depositor's remark. An excerpt weighted towards active compounds, which were near 3.3% of everything screened. % is scaled to controls: 0 for no effect and ±100 for the full control effect; potency is read from the fitted curve at half-maximal effect.

SMILES | Vaccinia mCherry | HCV inhibitor | VACV Venus inh
O=C(CCc1ccccc1)NC(c1cccs1)c1cc(Cl)c2cccnc2c1O (stereo not drawn) | 8.9µM* | 1µM* | u
Cc1cccc(Cn2cnc3c(oc4ccccc43)c2=O)c1 | -7% | x | -11%
O=C(Nc1ccc(F)cc1F)c1cncc(Br)c1 | i | 13% | -12%
CCCCS(=O)CC(CS(=O)CCCC)OC(=O)c1ccccc1 (stereo not drawn) | x | 6% | x
CCOC(=O)/C(=N\O)C1=NC(C)(C)Cc2ccccc21 | -6% | 31% | -15%
N#C/C(=C\c1ccncc1)c1nc2ccccc2o1 | i | 9% | 13%
O=C(CN1CCCC1)N/N=C/c1c(O)ccc2ccccc12 | x | 7.9µM* | x
COc1cc(CCC(=O)Nc2ccc(C)c(S(=O)(=O)N3CCCCCC3)c2)cc(OC)c1OC | u | 7.9µM* | -27%
FC(F)(F)c1cc(C(F)(F)F)c2ccc(N3CCN(c4ccc(Cl)cc4)CC3)nc2n1 | x | 13% | x
COc1ccc(N2C(=O)[C@@H]3C[C@H]2CN3Cc2cccn2-c2ccccn2)cc1Cl | -16% | x | -4%
COc1cccc(-c2nc(-c3ccc4c(c3)-c3ccccc3S4(=O)=O)c(-c3ccccc3)[nH]2)c1OC | x | u | -19%
O=C(C[n+]1cccc2cccc(O)c21)c1ccc(Br)cc1 | -13% | x | -3%
O=C(CN1CCCCC1)Nc1nc(-c2ccc(Cl)cc2)cs1 | i | 10µM* | -13%
Cc1c(C(=O)N2CCOCC2)sc2nc(-c3ccccc3)cn12 | 4% | 11% | -13%
NC1=C(Cl)C(=O)c2ccccc2C1=O | u | 8.9µM* | u
O=S(=O)(c1ccc(-c2csc(=Nc3ccc(F)cc3)n2CCCCCCO)cc1)N1CCCC1 | u | x | -28%
CCN(C(=O)CCc1nc(-c2ccc(OC)cc2)no1)c1cc(OC)ccc1OC | x | 11µM* | u
CCOc1ccccc1-c1nnc(SCC(=O)NC2(C#N)CCCC2)o1 | x | -28% | x
CS(=O)(=O)c1ccc(/C=C2\C=Cc3ccccc32)cc1 | 2% | x | -9%
O=C1/C(=C/c2ccc(C(=O)O)cc2)CCC/C1=C\c1ccc(C(=O)O)cc1 | i | 7% | -3%
CN1CCN(CC(O)COC(c2ccc(Cl)cc2)c2ccc(Cl)cc2)CC1 (stereo not drawn) | x | 5µM* | x
CN1CC(c2ccc(Cl)c(Cl)c2)[C@@]2(COc3ccccc3C2=O)[C@@]12C(=O)Nc1ccccc12 (stereo partly drawn) | x | 11µM* | x
COc1cccc(NC(=O)c2nnn(Cc3cccc(C(F)(F)F)c3)c2N)c1 | -9% | x | -6%
C[C@H]1O[C@@H](O[C@H]2[C@@H](O)C[C@H](O[C@H]3[C@@H](O)C[C@H](O[C@H]4CC[C@@]5(C)[C@H](CC[C@@H]6[C@@H]5CC[C@]5(C)[C@@H](C7=CC(=O)OC7)CC[C@]65O)C4)O[C@@H]3C)O[C@@H]2C)C[C@H](O)[C@@H]1O | 7.1µM* | -11%[8.37 µM] | 0.089µM*
COc1cc(-c2cc(C)c3c(OC)ccc(OC)c3n2)cc2c1OCCN(C(=O)C(C)c1n[nH]c(=O)c3ccccc13)C2 (stereo not drawn) | -11% | x | -4%
SMILES | Vaccinia mCherry | HCV inhibitor | VACV Venus inh
COc1ccccc1CCNC(=O)c1cc(-c2ccncc2)nc2ccc(Br)cc12 | 5% | 0.89µM* | -4%
Cc1ccc(C)c(N2CCN(C(=O)c3ccc(Cl)c(NC4=NC5CS(=O)(=O)CC5S4)c3)CC2)c1 (stereo not drawn) | -3% | u | -21%
COc1ccc(Nc2nc(N3CCOCC3)nc(N3CCOCC3)n2)cc1Cl | -22% | 10µM* | -4%
CC1Cc2cc(S(=O)(=O)NCCc3ccc(Cl)cc3)ccc2N1C(=O)C1CCC1 (stereo not drawn) | -20% | x | -8%
CN(CC(=O)O)c1ccc(/C=C2\C=Cc3ccccc32)cc1 | -17% | x | -10%
CCN(C[C@H]1N[C@@](Cc2ccccc2)(C(=O)OC)[C@H]2C(=O)N(C)C(=O)[C@@H]12)S(=O)(=O)c1ccccc1 | -10% | 47% | 0%
CCCOc1ccccc1OCC(=O)Nc1ccc(S(=O)(=O)N2CCCCC2)cc1 | -26% | u | -24%
COc1ccc(-n2nc(C#N)c(Cl)cc2=O)cc1 | 11µM* | u | 10µM*
CC(C)S(=O)(=O)c1csc(NC(=O)Nc2cc(Cl)ccc2Cl)c1Cl | -4% | 13µM* | -19%
O=C(Nc1ccc(N2CCN(c3ccc(F)cc3)CC2)c(C(=O)O)c1)c1ccccc1F | -1% | x | -2%
COc1ccc(NC(=O)c2cc(-c3ccccn3)nc3c(C)cc(C)cc23)c(C)c1 | i | u | -8%
COc1cn(-c2ccccc2)nc1C(=O)Nc1ccc(C)cc1 | -29% | u | -24%
Cc1cc2oc(=O)cc(CSc3nnc(-c4cccs4)o3)c2cc1C(C)C | -29% | 10µM* | -25%
C/C(=N\NC(=O)COc1ccc(C)cc1Br)c1cc([N+](=O)[O-])cs1 | u | 8.9µM* | u
COc1ccc(-c2csc(=Nc3ccccc3)n2CCO)cc1 | -22% | 13µM*! | -15%
COc1ccc(C(=O)N2CCN(c3ccc(NC(=O)c4cccs4)cc3)CC2)cc1 | -2% | u | -15%
CC(C)CCNC(=O)C(c1ccc(O)cc1)N(Cc1cccs1)C(=O)C1COc2ccccc2O1 (stereo not drawn) | 11µM* | 13µM* | 28µM*
NC1=C(Cl)C(=O)c2ccc(S(N)(=O)=O)cc2C1=O | u | 0.56µM* | 0.5µM*
CCN1CCN(C(=O)CSc2cc(=O)n(CC)c3ccccc23)CC1 | -12% | u | -7%
CCOc1ccc(NC(=O)N2CCN(C(=O)c3ccco3)CC2)cc1 | -5% | 4% | 2%
COc1ccc(CN2[C@@H](CC(=O)O)c3ccc(/C=C/C(=O)O)cc3S2(=O)=O)cc1 | i | x | -16%
COc1ccc2oc(-c3ccncc3)cc(=O)c2c1 | -12% | -3% | -3%
COC(=O)c1ccc(C2CC(=O)Nc3c2c(C)nn3-c2nc(C)cc(C)n2)cc1 (stereo not drawn) | -6% | x | -13%
Cc1ccc(/C=N/n2c(C)nc3ccccc3c2=O)o1 | x | 30% | x
O=C(NC1CCN(Cc2ccccc2)CC1)C1CCN(S(=O)(=O)c2ccccc2)CC1 | -28% | u | -11%
SMILES | Vaccinia mCherry | HCV inhibitor | VACV Venus inh
CCCCNC(=O)CSc1nc2cc3c(cc2c(=O)n1CCCCCC(=O)NCc1ccc(OC)cc1)OCO3 | -10% | x | -12%
CC(C)CC(=O)/C=C/n1c(=S)oc2ccccc21 | -11% | 14µM* | -3%
Cc1c2cnn(CC(=O)Nc3cccc(C(F)(F)F)c3)c(=O)c2c(C)n1Cc1ccccc1Cl | -1% | x | -16%
O=C(Cn1cc(SCc2ccc(F)cc2)c2ccccc21)N1CCCC1 | -11% | x | -14%
COc1cc(CNCCN2CCOCC2)ccc1OCc1ccc(Cl)cc1 | x | 7.1µM* | -14%
CCN(Cc1ccncc1)Cc1ccc2c(c1)CN(C(=O)c1ccccc1)CCO2 | -7% | x | 5%
COc1ccc(C(=O)Nc2nc3c(s2)CCCC3)cc1S(=O)(=O)N1CCCc2ccccc21 | 11µM* | u | 2%
CN(C)/N=C/c1c(O)ccc2ccccc12 | x | 10µM* | -13%
CCOc1ccccc1-c1ccc(C(=O)NCc2ccccc2)o1 | -27% | 14µM* | u
COc1ccc(C(=O)NCCCNC(=O)c2ccccn2)cc1 | -11% | 2% | -10%
COc1cc(NC(=O)c2nccn2C)cc(C(=O)Nc2cccc(C(F)(F)F)c2)c1 | u | 2.5µM* | u
COc1ccc(Cn2nnc3c(=O)[nH]c(C4CCN(C(=O)c5ccc(C)cc5)CC4)nc32)cc1OC | -4% | x | 0%
COC(=O)c1ccccc1S(=O)(=O)N1CCC(C(=O)NC2CCCCC2)CC1 | x | 11% | x

Bioassay records: PubChem, National Center for Advancing Translational Sciences (NCATS)
